Assay outcomes (PubChem)
An excerpt weighted towards active compounds, which were near 3.4% of everything screened.
MITF act: activators of MITF-driven TRPM1 promoter activity in SK-MEL-5 cells; SK-MEL-5 TRPM1-promoter luciferase, 24 h; % of positive control, neutral wells = 0; activation, % at 12.5 µM; hit rate 0.75% among 300,000;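 active means mean activation of at least 80% with every replicate also reaching 80%; inconclusive means mean reaches 80% but some replicate falls short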
miR-122 sensor: miR-122 inhibition in Huh7 cells; Huh7 miR-122 Renilla luciferase sensor, 48 h; neutral wells = 0, positive control = 100; hit rate 0.3% among 340,000; activation (reporter increase), % at 12.5 µM;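 active means mean replicate activation score at least 90 and every replicate individually at or above 90; inconclusive means only one of the two criteria met; inactive means neither criterion met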;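 further: higher luciferase means less miR-122 activity so hits act as miR-122 inhibitors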
Wnt bcat act: Wnt/beta-catenin pathway activation; Wnt/beta-catenin reporter cell assay, activator, plate reader; activation, % at 9.35 µM; hit rate 1.2% among 300,000; AID 743398; in the data active means activation above about 30%, passing the limit was not always enough; inconclusive means no clear call, values can overlap the other calls
esBAF inh: blocks esBAF chromatin remodeling in mouse ES cells; hit rate 2% among 350,000; Bmi1-luciferase knock-in reporter, 24 h; 100% = twice the neutral-well signal; reporter increase, % at 12.5 µM; in the data active means activation above about 40%; inconclusive means no clear call, values can overlap the other calls;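 further: a rise in the Bmi1 reporter signal indicates esBAF inhibition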
HIV Env fusion: HIV envelope-mediated fusion inhibition. HeLa-JRFL Env/CEM21 cell fusion, luciferase. hit rate 1.1% among 360,000. inhibition, % at 12.3 µM;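 active means mean replicate inhibition score of at least 50 and every replicate individually at or above 50; inconclusive means only one of the two criteria met; inactive means mean below 50 and not all replicates reaching 50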
Hits are given with their value; - = inactive; ? = inconclusive; . = no result given; [ ] = dose if it differs, or a comment.

SMILES	MITF act	miR-122 sensor	Wnt bcat act	esBAF inh	HIV Env fusion
N#Cc1ccc(N2Cc3ccccc3C2=NC(=O)c2cccs2)cc1	-	.	-	.	-
O=C(NCc1cccs1)c1cc(-c2ccc(O)cc2)on1	-	-	36.9	?	-
COc1ccc(NC(=O)Nc2ccc3c(c2)CC(=O)N([C@H](C)CO)C[C@H](C)[C@H](CN(C)C(=O)Nc2ccc(F)cc2)O3)cc1	.	-	.	-	.
COC(=O)c1cc(/C=C/c2ccccc2)[nH]n1	-	-	-	61	-
O=C(c1ccccc1)n1nnc2ccccc21	-	-	.	.	-
COc1cccc(-c2cc(C(=O)N3CCOCC3)no2)c1	-	-	-	-	-
CN(C)c1ccc2c(c1)[C@@H]1C[C@@H](CC(=O)NCc3ccc(Oc4ccccc4)cc3)O[C@@H](CO)[C@@H]1O2	.	95.6[16.7 µM]	.	-	-
C[C@@H]1CN([C@H](C)CO)C(=O)c2cc(NC(=O)Cc3ccccc3)ccc2O[C@@H](C)CCCCO[C@@H]1CN(C)C(=O)C1CCCCC1	.	-	.	-	-
Cc1ccc(C)c(NC(=O)c2ccc3ccccc3n2)c1	-	-	-	-	.
C[C@H]1CCCCO[C@H](CN(C)C)[C@@H](C)CN([C@@H](C)CO)C(=O)c2cc(NS(=O)(=O)c3cn(C)cn3)ccc2O1	.	-	.	.	-
CCCC(=O)Nc1ccc2c(c1)Cc1ccccc1-2	-	.	-	58	-
C[C@H](CO)N1C[C@H](C)[C@H](CN(C)S(=O)(=O)c2ccccc2)Oc2ccc(NC(=O)Nc3ccc4c(c3)OCO4)cc2CC1=O	.	-	.	-	75.1[16.7 µM]
CC12CCC(=O)C=C1CCC1C2CCC2(C)C1CC1C3C(=O)N(Cc4ccccc4)C(=O)C3CC(=O)C12 (configuration not stated)	-	.	-	-	61
O=C1COc2ccc(S(=O)(=O)Nc3ccc(F)cc3)cc2N1	-	112	-	-	-
O=C(NC1CCCCC1)C(=O)c1c[nH]c2ccccc12	-	-	?	45.1	-
CCc1cccc(NC(=O)Cc2cn(C)c3ccccc23)c1	.	-	-	-	-
CCN(C[C@H]1N[C@@](C)(C(=O)OC)[C@H]2C(=O)N(Cc3ccccc3)C(=O)[C@@H]12)C(=O)Nc1ccc(Cl)cc1	-	.	-	-	64
CCc1ccc(/C=N/Nc2ncnc3nc[nH]c23)cc1	-	-	53	-	-
CCOc1ccc(C(=O)N(CC(=O)Nc2cccc(C)c2C)CC2CCCO2)cc1OC (configuration not stated)	-	.	51.5	-	.
CC(C)c1ccc(N=C2N=C(N)c3ccccc32)cc1	-	.	49	.	-
O=C(NC1=NCCS1)c1ccc(OCC2CCCO2)cc1 (configuration not stated)	-	-	40	-	-
COc1ccc(NC(=O)Nc2ccc3c(c2)CC(=O)N([C@H](C)CO)C[C@H](C)[C@@H](CN(C)S(=O)(=O)c2cccs2)O3)cc1	.	-	.	-	-
C[C@H]1CN([C@@H](C)CO)C(=O)c2cc(C3=CCCC3)cnc2O[C@H]1CN(C)S(=O)(=O)c1cn(C)cn1	.	-	.	-	-
Cc1ccc(-c2cnc3c(c2)C(=O)N([C@@H](C)CO)C[C@H](C)[C@H](CN(C)C(=O)Cc2ccccc2)O3)cc1	.	-	.	-	-
CC(C)CC#Cc1ccc([C@H]2[C@H]3CN(C(=O)NC4CCCC4)CCCCN3[C@H]2CO)cc1	.	-	.	-	.
SMILES	MITF act	miR-122 sensor	Wnt bcat act	esBAF inh	HIV Env fusion
CCCC#Cc1ccc2c(c1)O[C@@H](CN(C)C(=O)c1ccccn1)[C@H](C)CN([C@@H](C)CO)S2(=O)=O	.	-	.	-	-
O=S(=O)(NCC1CCCO1)c1ccc(S(=O)(=O)N(Cc2ccccn2)C2CC2)cc1 (configuration not stated)	-	.	.	.	-
Cc1ccccc1-c1cnc2c(c1)C(=O)N([C@H](C)CO)C[C@H](C)[C@H](CN(C)C(=O)CC1CC1)O2	.	-	.	-	-
CO[C@H]1CN(C)C(=O)c2ccc(NS(=O)(=O)c3ccccc3)cc2OC[C@H](C)N(Cc2cccnc2)C[C@@H]1C	.	.	.	-	-
CCCCOCCCNc1ncnc2c1[nH]c1ccccc12	-	-	.	-	88
COc1cc(/C=N\Nc2nc3ccccc3[nH]2)cc(OC)c1OC	-	-	-	-	-
Cc1ccccc1Nc1nnc(SCC2CCCCO2)s1 (configuration not stated)	-	-	50	-	-
COc1ccc(Cn2cc(CN3CCc4onc(-c5ccc(Br)cc5)c4C3=O)nn2)cc1	.	.	32	.	-
COCCn1c(=S)[nH]c2cc(C(=O)N3CCc4ccccc43)ccc2c1=O	-	-	.	-	80
CCc1ccc(NC(=O)c2onc(C)c2Cl)cc1	-	-	-	54.2	-
COc1cccc2c(=O)c(C(=O)NCCc3ccccc3)c[nH]c12	.	-	-	55	-
COC(=O)[C@@]1(Cc2ccccc2)[C@H]2C(=O)N(Cc3ccccc3)C(=O)[C@H]2[C@H]2CN=C(SCc3ccc(C)cc3)N21	-	-	.	-	.
O=C(NCc1nnc(SCC(=O)N2CCCc3ccccc32)o1)c1ccco1	-	-	46	-	-
COC(=O)c1nc2cc3c(cc2c(C)c1C(=O)OC)OCO3	.	-	.	-	-
CNC(=O)C[C@@H]1CC[C@H]2[C@@H](COc3ccc(NC(=O)c4ccc(C(F)(F)F)cc4)cc3C(=O)N2C)O1	.	-	.	-	-
O=C(CSc1nnc(-c2ccc(Br)cc2)o1)Nc1cccc(C(=O)O)c1	-	-	-	-	88
CN1CCCC1CCNc1ccc2sc3ccccc3c(=O)c2c1 (configuration not stated)	108	-	-	-	-
O=C(NCCCN1CCc2ccccc2C1)Nc1ccc(Cl)cc1	-	-	.	-	79
COc1ccc(SCC(=O)c2cc(C)c(OC(=S)N(C)C)c(C)c2)cc1	-	-	40.8	-	-
CC(=O)[C@H]1CC[C@H]2[C@@H]3CCC4=CC(=O)CC[C@]4(C)[C@H]3CC[C@]12C	-	-	-	-	-
O=C(C[C@H]1C[C@H]2c3cc(NC(=O)C4CCC4)ccc3O[C@H]2[C@H](CO)O1)NCc1ccccc1F	.	-	.	-	-
C[C@H](CO)N1C[C@H](C)[C@H](CN(C)C(=O)Cc2ccccn2)Oc2ncc(-c3ccncc3)cc2C1=O	.	-	.	-	-
O=C(NCCO)c1ccc2c3n(nc2c1)-c1ccc(Cl)cc1CO3	84	-	51	68	-
CN1c2ccc(-c3ccc(F)cc3)cc2[C@H]2[C@H](CCN2S(=O)(=O)c2cccc(F)c2)[C@@H]1CO	.	-	.	-	.
C[C@H](CO)N1C[C@H](C)[C@H](CN(C)Cc2ccc(C(=O)Nc3ccccc3N)cc2)Oc2ccc(N(C)C)cc2CC1=O	.	355[16.7 µM]	.	-	-
SMILES	MITF act	miR-122 sensor	Wnt bcat act	esBAF inh	HIV Env fusion
C[C@H](NC(=O)C[C@H]1C[C@H]2c3cc(NC(=O)Nc4ccc(C(F)(F)F)cc4)ccc3O[C@H]2[C@@H](CO)O1)c1ccccc1	.	-	.	-	-
C[C@@H]1CN([C@H](C)CO)C(=O)c2cc(NC(=O)C3CCCCC3)ccc2O[C@@H](C)CCCCO[C@@H]1CN(C)C(=O)NC1CCCCC1	.	-	.	-	-
CC(=O)N(C)C[C@H]1Oc2ncc(C#Cc3cccnc3)cc2C(=O)N([C@@H](C)CO)C[C@@H]1C	.	-	.	-	-
CC(C)OC(=O)CSc1nc2c(cc1C#N)CCCCC2	-	-	-	71.4	-
CC(C)(C)N(Cc1ccccc1)C(=O)CN1C(=O)c2ccccc2C1=O	-	-	-	46	-
CC[C@@]1(C(=O)OC)N[C@H](CN(C)C(=O)Nc2ccc(C(F)(F)F)cc2)[C@@H]2C(=O)N(Cc3ccccc3)C(=O)[C@@H]21	-	-	-	-	85
Cc1noc(C(=O)Nc2cccc(Cl)c2)c1Cl	-	-	-	55.8	-
O=[N+]([O-])c1ccccc1/C=N/OCc1ccccc1	101	-	-	65	-
CC(O)C(NS(=O)(=O)c1ccc(Cl)cc1)C(=O)OCCOc1ccc(F)cc1 (configuration not stated)	.	-	45	-	-
